Laboratory results reported in PubChem BioAssay AID1851 (National Center for Advancing Translational Sciences (NCATS), 2009).
The whole screen tested about 16,000 compounds, of which about 4,000 (25%) were called active. Not shown: some 26% with an inconclusive outcome. These entries were drawn from the full list. Unmarked numbers belong to inactive results. The call rests on the fitted dose curve; in most records, active means well fitted curve in the direction sought with a large enough effect; inconclusive means small, poorly fitted or top-dose-only effect, or effect the other way; inactive means no such curve, though single readings can be large or run the other way.

Target: Cytochrome P450 2C9 (Homo sapiens) (UniProt P11712)
Assay: Cytochrome panel assay with activity outcomes
Settings: recombinant CYP, pro-luciferin dealkylation, luminescence, p450-cyp2c9; series mostly up to 57.1 µM; activity, negative = inhibition: at the top concentration
On the % scale 0 is the no-effect control and ±100 the full control effect.

Sequence of Cytochrome P450 2C9 (Homo sapiens) (P11712 whole entry, looked up): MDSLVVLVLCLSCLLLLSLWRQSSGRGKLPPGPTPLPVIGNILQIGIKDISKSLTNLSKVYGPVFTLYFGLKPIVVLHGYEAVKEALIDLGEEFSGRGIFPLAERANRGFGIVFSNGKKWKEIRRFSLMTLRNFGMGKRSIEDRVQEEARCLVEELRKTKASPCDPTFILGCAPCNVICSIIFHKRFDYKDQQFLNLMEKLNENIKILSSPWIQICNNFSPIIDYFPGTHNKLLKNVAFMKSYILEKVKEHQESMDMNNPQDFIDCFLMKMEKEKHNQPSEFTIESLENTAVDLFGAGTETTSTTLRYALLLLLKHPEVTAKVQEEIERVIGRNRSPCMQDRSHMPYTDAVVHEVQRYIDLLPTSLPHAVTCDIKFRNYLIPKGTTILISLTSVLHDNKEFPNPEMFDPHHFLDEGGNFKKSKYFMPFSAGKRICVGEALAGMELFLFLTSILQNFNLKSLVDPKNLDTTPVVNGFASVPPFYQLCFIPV

SMILES | activity, negative = inhibition | AC50
O=C1C(=O)N(Cc2ccc(Cl)c(Cl)c2)c2ccccc21 | 1% | 
O=C(c1ccccc1-c1nc(-c2ccccc2)no1)N1CCOCC1 |  | 14.1 µM (active)
C[N+]1(CCCC[N+]2(C)CCCCCCC2)CCCCCCC1 | -4.37% [at 11.4 µM] | 
CCCS(=O)(=O)N1CCCC(C(=O)NCCCN2CCN(c3ccc(F)cc3)CC2)C1 (stereo not drawn) | 2.11% | 
C[C@H](CCC(=O)NCC(=O)O)[C@H]1CC[C@H]2[C@H]3[C@@H](C[C@@H](O)[C@]12C)[C@]1(C)CC[C@H](O)C[C@@H]1C[C@@H]3O | -14.1% [at 25.6 µM] | 
CCC(=O)Nc1ccc(NC(=O)CSc2nnnn2-c2cccnc2)cc1C | -19.7% | 
Cn1c(=O)c2[nH]c(CCCCc3nc4ccccc4[nH]3)nc2n(C)c1=O | 2.16% [at 11.4 µM] | 
CC(C)Cn1c(-c2nn(C)cc2Cl)n[nH]c1=S | -14.2% | 
O=c1c(-c2cccc(Cl)c2)nc2cncnc2n1Cc1ccccc1 |  | 1.26 µM (active)
O=S(=O)(c1ccccc1)N1CCC2(CC1)CN(c1ccccn1)C2 | -23.8% | 
CCn1c(SCC(=O)Nc2ccccc2C(=O)OC)nnc1-c1ccc(N)cc1 |  | 22.4 µM (active)
CC(C)(C)C(=O)Nc1ccnc(-c2cccnc2)n1 |  | 3.16 µM (active)
COc1ccc(CCNC(=O)CC(NS(=O)(=O)c2ccc(NC(C)=O)cc2)C(C)C)cc1OC (stereo not drawn) |  | 2.51 µM (active)
Cn1cccc1C(=O)N1CCC2(CCN(Cc3nccs3)CC2)CC1 | -0.0603% | 
CCNc1ncc2nc(-c3ccccc3)c(=O)n(C3CC3)c2n1 | -20.9% | 
CCOC(=O)c1c(C)oc2c1c(C=NC1CCS(=O)(=O)C1)c(O)c1ccccc12 (stereo not drawn) | -4.9% | 
CS(=O)(=O)Nc1cccc(-c2nccc(-n3ccnc3)n2)c1 | -8.16% [at 2.29 µM] | 
COc1ccc(N2CCN(CCNC(=O)c3c(C)cc(=O)oc3C)CC2)cc1 | -17.3% | 
Cc1cccc(Cn2ncc(Cl)c(Cl)c2=O)c1 | -21.4% | 
Cn1c(=O)c2c(nc(Cl)n2Cc2ccc(Cl)c(Cl)c2)n(C)c1=O |  | 6.31 µM (active)
Cc1nc2cnc(Nc3ccccc3)nc2n(C2CC2)c1=O | -16.5% | 
CCN(CC)S(=O)(=O)c1ccc(C(=O)NC2=C(C(=O)OC)SCC2)cc1 |  | 2 µM (active)

SMILES | activity, negative = inhibition | AC50
C#CCCCO/N=C1/C[C@@H](O)[C@@H](O)[C@@H]2[C@@H]3C(=O)N([C@@H](C)c4ccccc4)C(=O)[C@H]3CC[C@@H]12 | -23.8% [at 11.4 µM] | 
CC(C)(C)c1cc2cccnc2n1Cc1cccc(F)c1 | -28% | 
CCC/C=C(\CCC)C(NS(=O)(=O)c1cccc2cccnc12)c1ccc(-c2ccccc2)cc1 (stereo not drawn) |  | 2 µM (active)
Cc1cc(C)c(O)c(Cc2cccc(Cc3cc(C)cc(C)c3O)c2O)c1 | 11.7% [at 11.4 µM] | 
CC(C)c1ccc2nc3sc(C(=O)N4CCc5ccccc5C4)c(N)c3cc2c1 |  | 4.47 µM (active)
Cc1cc(N2C(=O)C(O)=C(C(=O)c3ccco3)C2c2ccc(O)cc2)no1 (stereo not drawn) |  | 11.2 µM (active)
CCNc1ncc2nc(-c3ccc(OC)cc3)c(=O)n(Cc3cccs3)c2n1 | -26.2% | 
CCCC[C@H]1C[C@@H]1[C@@H]1N(P(=O)(c2ccccc2)c2ccccc2)C[C@@](O)(c2ccccc2)CC12CC2 | -27.2% | 
CC(C)[C@]1(Cl)CC[C@@H]2[C@]3(C)CCC[C@@](C)(C(=O)O)[C@H]3C[C@H](Cl)[C@@]2(Cl)[C@H]1Cl | -25.3% [at 11.4 µM] | 
COc1cc(C2SCCCCCCCCCCSC(c3ccc(O)c(OC)c3)SCCCCCCCCCCS2)ccc1O (stereo not drawn) | 10.3% [at 11.4 µM] | 
FC(F)(F)c1ccccc1-c1cc(NCc2ccccc2)ncn1 | 1.84% [at 2.29 µM] | 
O=C(NN1C(=O)c2ccccc2C1=O)C1CCCCC1 | -28.6% | 
Cn1c(SC2CCCCC2=O)nnc1-c1ccncc1 (stereo not drawn) | -27.1% | 
CC(=O)N1CCC2(CC1)CN(c1ccccn1)C2 | 5.68% | 
O=C(c1cnc(N2CCN(c3ncccn3)CC2)c2ccccc12)N1CCN(c2ccccn2)CC1 |  | 3.55 µM (active)
CCOc1ccc(NC2=NCC(=O)N2Cc2cccs2)cc1 |  | 17.8 µM (active)
Cc1noc(C)c1-c1cc(NCc2ccccc2)ncn1 | 24.9% [at 2.29 µM] | 
COc1cc2c(cc1OC)CN(C(=S)Nc1ccccc1)CC2 |  | 4.47 µM (active)
Cc1noc(C)c1-c1ccc2ncnc(NCCN3CCOCC3)c2c1 | -1.53% [at 2.29 µM] | 
COc1cc2nc(SCc3ccc(Cl)cc3Cl)n(Cc3cccs3)c(=N)c2cc1OC |  | 2.51 µM (active)
Cc1ccc2nc(Nc3nc(-c4ccccc4)cc(=O)[nH]3)nc(C)c2c1 |  | 2.82 µM (active)
CC(=O)NCCNc1nc(-c2ccc(N(C)C)cc2)nc2ccccc12 | -16.1% [at 2.29 µM] | 

SMILES | activity, negative = inhibition | AC50
CCn1c(SCC(=O)N2CCN(S(=O)(=O)c3ccccc3)CC2)nnc1-c1cccs1 | -37.8% | 
COc1ccc(CC(=O)NCCN2CCCC2)cc1 | 8.79% | 
CC(=O)N1CCN(C(=O)CC2OC(=O)c3ccccc32)CC1 (stereo not drawn) |  | 15.8 µM (active)
COCCn1c(=O)c(C)nc2cnc(Oc3cccc(Cl)c3)nc21 |  | 12.6 µM (active)
O=C(Nc1cnn(Cc2ccc(Cl)cc2Cl)c1)c1cc(-c2cccs2)on1 |  | 8.91 µM (active)
COc1ccccc1-c1ccc2ncnc(N3CCOCC3)c2c1 | -16.7% [at 2.29 µM] | 
CN(Cc1ccco1)c1cc(-c2cccnc2)ncn1 | 2.79% [at 2.29 µM] | 
COc1ccc(N2CCC(CNC(=O)Nc3ccc(OC)cc3OC)C2)cc1 (stereo not drawn) |  | 17.8 µM (active)
CC(=O)ON(C(C)=O)S(=O)(=O)c1ccc(Cl)cc1 | -9.68% | 
Nc1nc(Cl)nc2c1ncn2[C@@H]1O[C@@H](COP(=O)(O)OP(=O)(O)OP(=O)(O)O)[C@@H](O)[C@H]1O | 18.3% | 
NS(=O)(=O)c1cc2c(cc1Cl)=NC(CCC(=O)O)=NS=2(=O)O | 3.24% [at 11.4 µM] | 
COc1cccc(Nc2ncc3nc(-c4ccccc4)c(=O)n(Cc4cccs4)c3n2)c1 |  | inactive
COC(=O)[C@]1(C)CCC(c2ccc(C)cc2)=C(CC(=O)O)C1 | 3.21% [at 11.4 µM] | 
CN(C)Cc1ccccc1-c1ccc2ncnc(NCc3ccccc3)c2c1 | -7.5% [at 2.29 µM] | 
O=C(CC(=O)NN=C1CCCC1)NCCc1ccccc1 | -21.1% | 
CS(=O)(=O)N1CCC2(CC1)CN(Cc1cc(C(F)(F)F)cc(C(F)(F)F)c1)C2 |  | inactive
CCN1CCN(CCCNC(=O)c2cc3cc4ccc(OC)cc4nc3o2)CC1 |  | inactive
COC(=O)C/C=C\[C@@H](C)[C@@H](/C=N\O[C@@H](C)c1cc(-c2c(C)cc(C)cc2C)no1)NS(=O)(=O)c1ccc(C)cc1 |  | 2.51 µM (active)
CCCc1nc2sc3ccccc3c(=O)c2c(=O)n1CCOC | -13.7% | 
CN(CC(=O)O)Cc1c(O)c(Cl)cc(Cl)c1Cl | 13.6% [at 11.4 µM] | 
CC1(C)O[C@@H]2O[C@H]([C@H](O)CO/N=C3/[C@H]4O[C@@H]4[C@@H](O)[C@H]4[C@H]3CCn3c(=O)n(-c5ccccc5)c(=O)n34)[C@@H](O)[C@@H]2O1 | 15.4% [at 11.4 µM] | 
CCN(CCO)Cc1csc2cccc(Br)c12 | 22.6% | 

SMILES | activity, negative = inhibition | AC50
COc1ccc2[nH]c(=O)c(NC(N)=S)nc2c1 | -27.2% | 
CC(=O)N1CCC2(CCCN(Cc3nccs3)C2)CC1 | -25.5% | 
Clc1cccc(Nc2nnc(-c3ccccc3)c3ccccc23)c1 |  | 3.98 µM (active)
O=c1cnc2cnc(N3CCOCC3)nc2n1CCc1ccccc1 |  | 10 µM (active)
CC(C)CCNC(=O)C12CN(Cc3ccccc3)CC1C(c1cccc([N+](=O)[O-])c1)=NO2 (stereo not drawn) |  | 5.62 µM (active)
CC(=O)Nc1ccc(NC(=O)CC2Nc3cccc4cccc(c34)NC2=O)cc1 (stereo not drawn) |  | 5.01 µM (active)
COC(=O)NCC(c1cccnc1)N1CCN(c2ccccc2OC)CC1 (stereo not drawn) | -25.7% | 
COc1ccc(N(CC(=O)O)N=O)cc1 | -1.12% [at 11.4 µM] | 
CCC[C@@H]1C[C@@]1(CCC)C(NC(=O)c1ccco1)c1ccc(Cl)cc1 (stereo partly drawn) |  | 15.8 µM (active)
COc1ccc(NC(=O)N2CCC3(CC2)CCN(C(=O)c2ccco2)CC3)cc1 | -28.3% | 
Cc1cccc(CNc2cc(-c3ccc(C(=O)N(C)C)cc3)ncn2)c1 | 5.16% [at 2.29 µM] | 
CN(C)C(N)=NCCC[C@H](N)C(=O)O | -9.88% | 
COc1ccccc1-c1ccc2ncnc(NCCN3CCOCC3)c2c1 | -10.8% [at 2.29 µM] | 
Cc1ccc(C)n1C(Cc1ccccc1)C(=O)O (stereo not drawn) |  | 31.6 µM (active)
CS(=O)(=O)Nc1cccc(-c2nccc(Nc3ccc(F)cc3)n2)c1 | 18.7% [at 2.29 µM] | 
CN1Cc2c(C(=O)OC(C)(C)C)ncn2-c2ccsc2C1=O |  | 5.01 µM (active)
O=c1c(-c2ccc(O)cc2)coc2cc(O)cc(O)c12 | -21.8% | 
O=S(=O)(O)c1cc(N=Nc2cccc3ccccc23)c(O)c2ncccc12 | -11.1% [at 11.4 µM] | 
Cc1cnc(CNc2ncnc3ccc(-c4ccccc4C)cc23)cn1 | 0.0371% [at 2.29 µM] | 
COC(=O)c1c(NC(C)=O)sc(Cc2ccccc2)c1C |  | 10 µM (active)
c1ccc(CCNc2ccccn2)nc1 | -7.63% [at 11.4 µM] | 
CCOC(=O)c1cnn(-c2nc(-c3ccc(F)cc3)cs2)c1C(F)(F)F |  | 12.6 µM (active)
